Assay results: PubChem BioAssay (NCI)
Values joined by “and” are separate entries in the source; they are usually repeats but may differ in a detail not shown here. Equal values may be shown once. This is part of a sample that, as a whole, favours compounds with a hit. Of some 79,000 tested, about 15% had one in any assay. A number with no mark means an inactive call. Active and inactive are the calls of the source. Rule as the data show it: active = growth inhibition above about 70%; inactive = the rest.

Experiments:
[1] = NCI Yeast Anticancer Drug Screen. Data for the rad50 strain (AID 155);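 also: 0% = growth of vehicle-only cultures of the same strain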; conditions: S. cerevisiae rad50 strain growth inhibition, active compounds read high; at 50.0 µM unless noted
How it was run: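 Growth of the mutant yeast was measured after compound exposure and referenced to vehicle-treated cultures.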

[2] = NCI Yeast Anticancer Drug Screen. Data for the mec2-1 strain (AID 157); conditions: S. cerevisiae mec2-1 strain, active compounds read high; at 50.0 µM unless noted
How it was run: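 Readout is yeast growth inhibition, normalised to vehicle-treated controls, in the mec2-1 strain exposed to compound.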

[3] = NCI Yeast Anticancer Drug Screen. Data for the sgs1 mgt1 strain (AID 161);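 also: 0% = growth of cultures given vehicle only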; conditions: S. cerevisiae sgs1 mgt1 strain, active compounds read high; at 50.0 µM unless noted
How it was run: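 Compounds are added to genetically altered yeast, and growth is compared with cultures given vehicle alone to give percent inhibition.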

[4] = NCI Yeast Anticancer Drug Screen. Data for the cln2 rad14 strain (AID 165);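 also: 0% = growth equal to vehicle treated cultures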; conditions: S. cerevisiae cln2 rad14 strain, active compounds read high; at 50.0 µM unless noted
How it was run: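 Relative to vehicle controls, growth inhibition of compound-treated cln2 rad14 yeast was recorded.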

[5] = NCI Yeast Anticancer Drug Screen. Data for the bub3 strain (AID 167); conditions: S. cerevisiae bub3 mutant strain, active compounds read high; at 50.0 µM unless noted
How it was run: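 Whole-cell yeast assay. The mutant strain was incubated with compounds, and growth inhibition was determined by comparison with vehicle-treated cells.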

[6] = NCI Yeast Anticancer Drug Screen. Data for the mlh1 rad18 strain (AID 175); conditions: S. cerevisiae mlh1 rad18 strain growth inhibition, active compounds read high; at 50.0 µM unless noted
How it was run: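 Test agents were incubated with a yeast strain of defined genotype (DNA damage repair defect). Inhibition of growth was derived by comparison with vehicle-exposed cultures.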

SMILES: CCOC(=O)/C(F)=C/c1ccc(C#N)cc1
- growth inhibition [1]: 29.3%
- growth inhibition [2]: -19.9%
- growth inhibition [3]: -4.25%
- growth inhibition [4]: 3.7%
- growth inhibition [5]: 8.35%
- growth inhibition [6]: 15.8%

SMILES: CCOC(=O)c1cc(/C=C/C(C)=C/C(=O)OC)n(C)c1C
- growth inhibition [1]: 74.5% (active)
- growth inhibition [2]: 56%
- growth inhibition [3]: 79.5% (active)
- growth inhibition [4]: 34.5%
- growth inhibition [5]: 80.2% (active)
- growth inhibition [6]: 58.5%

SMILES: NCCCOB(OCCCN)OCCCN
- growth inhibition [1]: 8.3%
- growth inhibition [2]: -7.4%
- growth inhibition [3]: -17.1%
- growth inhibition [4]: -20.2%
- growth inhibition [5]: -2.45%
- growth inhibition [6]: -10.2%

SMILES: C(=N\N1CN(/N=C/c2ccccc2)C(c2ccccc2)C1c1ccccc1)/c1ccccc1 (stereo not given)
- growth inhibition [1]: -6.2%
- growth inhibition [2]: -3.15%
- growth inhibition [3]: 4.5%
- growth inhibition [4]: 7.35%
- growth inhibition [5]: -1.65%
- growth inhibition [6]: 7.05%

SMILES: C=CCCCCCCC=C
- growth inhibition [1]: -23.6%
- growth inhibition [2]: -43%
- growth inhibition [3]: -4.1%
- growth inhibition [4]: 2.45%
- growth inhibition [5]: -34.2%
- growth inhibition [6]: -19.4%

SMILES: CC(=O)c1cc2c(cc1O)oc1c(C)ccc(C)c12
- growth inhibition [1]: 20.8%
- growth inhibition [2]: -3.4%
- growth inhibition [3]: 5.55%
- growth inhibition [4]: 18.2%
- growth inhibition [5]: -29.7%
- growth inhibition [6]: -13.8%

SMILES: Cc1cccc(Nc2nc(C)nc3[nH]cc(-c4ccccc4)c23)c1
- growth inhibition [1]: -14.7%
- growth inhibition [2]: -12.6%
- growth inhibition [3]: -10.9%
- growth inhibition [4]: -53.2%
- growth inhibition [5]: -15.5%
- growth inhibition [6]: -7.95%

SMILES: CCC(=N\NC(=S)NCCN(C)C)/C(C)=N/NC(=S)NCCN(C)C
- growth inhibition [1]: 57%
- growth inhibition [2]: 13.2%
- growth inhibition [3]: 52.2%
- growth inhibition [4]: 4.95%
- growth inhibition [5]: 16.5%
- growth inhibition [6]: 54.9%

SMILES: CCOC(=O)CON=c1c2ccccc2ccc2ccccc12
- growth inhibition [1]: 4.05%
- growth inhibition [2]: -5.85%
- growth inhibition [3]: -22.5%
- growth inhibition [4]: 3.4%
- growth inhibition [5]: -10.2%
- growth inhibition [6]: -2.45%

SMILES: CC(C)(O)C(=O)O
- growth inhibition [1]: -6% and -19%
- growth inhibition [2]: 6.1% and -1.45%
- growth inhibition [3]: -8.2% and -10.8%
- growth inhibition [4]: 2.05% and -32.8%
- growth inhibition [5]: 7.25% and -3.95%
- growth inhibition [6]: 6.6% and -4.6%

SMILES: CN1CC(c2ccccc2)C(O)(C2(c3ccccc3)CN(C)CC(c3ccccc3)C2=O)C(c2ccccc2)C1 (stereo not given)
- growth inhibition [1]: 5.7%
- growth inhibition [2]: 7.25%
- growth inhibition [3]: -30.4%
- growth inhibition [4]: -6.7%
- growth inhibition [5]: -17.4%
- growth inhibition [6]: -7.65%

SMILES: C(=Nc1cccc2ccccc12)c1cccs1
- growth inhibition [1]: -8.95%
- growth inhibition [2]: -4.85%
- growth inhibition [3]: 2.6%
- growth inhibition [4]: -19%
- growth inhibition [5]: 0.25%
- growth inhibition [6]: -19.8%

SMILES: Cc1nc2c(cc1C(=O)NN)c(=O)n(C)c(=O)n2C
- growth inhibition [1]: 8.8%
- growth inhibition [2]: -1.9%
- growth inhibition [3]: -8.5%
- growth inhibition [4]: -5.85%
- growth inhibition [5]: -8.05%
- growth inhibition [6]: 31.6%

SMILES: N#Cc1c(-c2ccccc2)c(-c2ccccc2)nn(CCO)c1=O
- growth inhibition [1]: 7.35%
- growth inhibition [2]: 10.8%
- growth inhibition [3]: 20.9%
- growth inhibition [4]: -21.8%
- growth inhibition [5]: 6.4%
- growth inhibition [6]: 46%

SMILES: NC(=O)CCCO
- growth inhibition [1]: 6.1%
- growth inhibition [2]: -2.65%
- growth inhibition [3]: -3.25%
- growth inhibition [4]: 6.6%
- growth inhibition [5]: 3.25%
- growth inhibition [6]: 2.4%

SMILES: COc1cc(C2c3cc4c(cc3[C@H](OCCN(C)C)[C@@H]3COC(=O)C23)OCO4)cc(OC)c1O (stereo not given in full)
- growth inhibition [1]: 83.2% (active)
- growth inhibition [2]: 87.7% (active)
- growth inhibition [3]: 83.3% (active)
- growth inhibition [4]: 67.8%
- growth inhibition [5]: 78.2% (active)
- growth inhibition [6]: 82.6% (active)

SMILES: CC1(C)C=C(C(c2cccc([N+](=O)[O-])c2)N2CCCCC2)C(=O)c2ccccc21 (stereo not given)
- growth inhibition [1]: -26.9%
- growth inhibition [2]: -10.7%
- growth inhibition [3]: -13.2%
- growth inhibition [4]: -40.9%
- growth inhibition [5]: -0.9%
- growth inhibition [6]: -13.3%

SMILES: CC1(C)CCC(CC(=O)O)(CC(=O)O)CC1
- growth inhibition [1]: -5.25%
- growth inhibition [2]: 8.8%
- growth inhibition [3]: -1.7%
- growth inhibition [4]: -17.3%
- growth inhibition [5]: -2.9%
- growth inhibition [6]: 11.4%

SMILES: C/C(=C\c1ccc(N(C)C)cc1)c1ccncc1
- growth inhibition [1]: 63.3%
- growth inhibition [2]: 38.9%
- growth inhibition [3]: 68.5%
- growth inhibition [4]: 34.8%
- growth inhibition [5]: 86.7% (active)
- growth inhibition [6]: 48.2%

SMILES: Cc1ccc(C2=Nc3cc(C)c(Cl)cc3S(=O)(=O)NN2)cc1
- growth inhibition [1]: -29.1%
- growth inhibition [2]: -24.9%
- growth inhibition [3]: -48.8%
- growth inhibition [4]: -5.2%
- growth inhibition [5]: -18.5%
- growth inhibition [6]: -26.8%

SMILES: O=C1C(=O)c2ccccc2C(O)=C1C1CCCCC1
- growth inhibition [1]: 44.4%
- growth inhibition [2]: 2.15%
- growth inhibition [3]: 24.3%
- growth inhibition [4]: 5.55%
- growth inhibition [5]: 18.1%
- growth inhibition [6]: 26.9%

SMILES: CC/C(=N/NC(N)=O)c1ccc(C)cc1
- growth inhibition [1]: -11.9%
- growth inhibition [2]: -11.8%
- growth inhibition [3]: -10.2%
- growth inhibition [4]: -21.1%
- growth inhibition [5]: 2.75%
- growth inhibition [6]: -8.9%

SMILES: CC(=O)C[n+]1cccc(Br)c1
- growth inhibition [1]: -6.7%
- growth inhibition [2]: 8.7%
- growth inhibition [3]: 10.2%
- growth inhibition [4]: -8.15%
- growth inhibition [5]: 9.5%
- growth inhibition [6]: -5.9%

SMILES: CC(Br)C(=O)NC(CC(N)=O)C(=O)O (stereo not given)
- growth inhibition [1]: 1.8% and -8.25%
- growth inhibition [2]: -15.6% and -16.1%
- growth inhibition [3]: -9.15%
- growth inhibition [4]: 4.2%
- growth inhibition [5]: -14.7%
- growth inhibition [6]: 23% and -17.1%

SMILES: CCOC(=O)c1c(-c2ccc([N+](=O)[O-])cc2)cn(-c2ccc(OC)cc2)c1C
- growth inhibition [1]: 13.2%
- growth inhibition [2]: 7.1%
- growth inhibition [3]: 12.4%
- growth inhibition [4]: 4.35%
- growth inhibition [5]: -0.65%
- growth inhibition [6]: 1%

SMILES: CCCCCCCc1nc(CCCCCCC)nc(CCCCCCC)n1
- growth inhibition [1]: 1.05%
- growth inhibition [2]: 12.9%
- growth inhibition [3]: 6%
- growth inhibition [4]: -15.1%
- growth inhibition [5]: 19.8%
- growth inhibition [6]: 12.6%

SMILES: CCN(CC)CCCC(C)Nc1ncnc2ccccc12 (stereo not given)
- growth inhibition [1]: 2.2%
- growth inhibition [2]: 8.95%
- growth inhibition [3]: 23.1%
- growth inhibition [4]: 15.6%
- growth inhibition [5]: -7.3%
- growth inhibition [6]: -2.25%

SMILES: c1c[nH]c(CN2CCOCC2)n1
- growth inhibition [1]: -32%
- growth inhibition [2]: -28.9%
- growth inhibition [3]: -43.4%
- growth inhibition [4]: 2.5%
- growth inhibition [5]: -38.9%
- growth inhibition [6]: -5.15%

SMILES: CCOC(=O)c1cnc2c(cnn2CC)c1N1CCCCC1
- growth inhibition [1]: -13.9%
- growth inhibition [2]: 28.2%
- growth inhibition [3]: 18.9%
- growth inhibition [4]: -36.9%
- growth inhibition [5]: 36.6%
- growth inhibition [6]: 23.4%

SMILES: CNC(=O)NCCCCC(NC(=O)OCc1ccccc1)C(=O)OCc1ccccc1 (stereo not given)
- growth inhibition [1]: 3.15%
- growth inhibition [2]: -14%
- growth inhibition [3]: -37.2%
- growth inhibition [4]: -3.5%
- growth inhibition [5]: 1.15%
- growth inhibition [6]: -24.1%

SMILES: O=C(O)CCCCCCCC(=O)O
- growth inhibition [1]: 15.4%
- growth inhibition [2]: -0.45%
- growth inhibition [3]: 16.9%
- growth inhibition [4]: -3.05%
- growth inhibition [5]: 5.5%
- growth inhibition [6]: 27.2%

SMILES: CCN(CC)c1ccc2cc(C(=O)NCc3ccccc3)c(=N)oc2c1
- growth inhibition [1]: 9.7%
- growth inhibition [2]: 15.8%
- growth inhibition [3]: -15.8%
- growth inhibition [4]: 3.45%
- growth inhibition [5]: -38%
- growth inhibition [6]: 7.35%

SMILES: CN1N=C(c2ccncc2)OC1c1cccc(F)c1 (stereo not given)
- growth inhibition [1]: -58%
- growth inhibition [2]: -45.4%
- growth inhibition [3]: -25.6%
- growth inhibition [4]: 6.5%
- growth inhibition [5]: 4.9%
- growth inhibition [6]: -16%

SMILES: CCCOC(=O)C1C(c2ccc(OC)cc2)NC(c2ccc(OC)cc2)C(C(=O)OCCC)S1(=O)=O (stereo not given)
- growth inhibition [1]: -39.5%
- growth inhibition [2]: -2.8%
- growth inhibition [3]: -21.6%
- growth inhibition [4]: -5%
- growth inhibition [5]: -19.4%
- growth inhibition [6]: -14.3%

SMILES: NC(=S)N/N=C\c1cccc(O)c1O
- growth inhibition [1]: 2.9%
- growth inhibition [2]: 25.1%
- growth inhibition [3]: 21%
- growth inhibition [4]: 7%
- growth inhibition [5]: 13.4%
- growth inhibition [6]: 12.7%

SMILES: CCOC(=O)CCC(Br)(Br)Br
- growth inhibition [1]: 10%
- growth inhibition [2]: 16%
- growth inhibition [3]: 1.7%
- growth inhibition [4]: 12.8%
- growth inhibition [5]: 4.6%
- growth inhibition [6]: 10.2%

SMILES: Cc1ccc(C(=O)C2C(=O)C(=O)OC2C2OC(=O)C(=O)C2C(=O)c2ccc(C)cc2)cc1 (stereo not given)
- growth inhibition [1]: 43.8%
- growth inhibition [2]: 25.1%
- growth inhibition [3]: 39.5%
- growth inhibition [4]: 31.2%
- growth inhibition [5]: -4.55%
- growth inhibition [6]: 42.8%

SMILES: CCC(Cl)COP(=O)(OCC(Cl)CC)O/C(C)=C(\C)OP(=O)(OCC(Cl)CC)OCC(Cl)CC (stereo not given)
- growth inhibition [1]: 13.8%
- growth inhibition [2]: 13.3%
- growth inhibition [3]: 27.4%
- growth inhibition [4]: 9.7%
- growth inhibition [5]: 0.4%
- growth inhibition [6]: -1.7%

SMILES: C/C(CCc1ccccc1)=N\NC(N)=S
- growth inhibition [1]: 7.1%
- growth inhibition [2]: 0.95%
- growth inhibition [3]: 9.55%
- growth inhibition [4]: -35.1%
- growth inhibition [5]: -5.5%
- growth inhibition [6]: 10.3%

SMILES: COC(=O)c1cc(C)n(C)c(=O)c1CN
- growth inhibition [1]: -6.4%
- growth inhibition [2]: 4.85%
- growth inhibition [3]: -8.6%
- growth inhibition [4]: -22.4%
- growth inhibition [5]: -8.8%
- growth inhibition [6]: 0.8%
